In all, about 5,500 compounds went through this assay and about 2,000 (36%) were called active. Not shown: some 18% with an inconclusive outcome. Cut-off read from the data, not from the text of the source: active = normalized growth mostly below about 0.91 (no sharp cut-off); inconclusive = no clear call, values can overlap the other calls; inactive = mostly above about 0.92. Some of the results follow.
Assay: chemical genetic growth profiling, strain panel (AID 1159580);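 note: tested at 20 µM; growth read once vehicle control cultures reached saturation at 30 °C; 1 = growth at the plate median or of vehicle wells; lower values mean less growth of the strain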
Details: S. cerevisiae deletion strains, growth OD
[1] = locus YHR030C, strain SLT2, active compounds read low

Measured: normalized growth

Cc1onc(-c2ccccc2)c1-c1nc(CSc2ccc(C(F)(F)F)cn2)no1
inactive: locus YAL013W, strain DEP1, active compounds read low 1.03 | locus YBR229C, strain ROT2, active compounds read low 0.973 | locus YCL061C, strain MRC1, active compounds read low 0.991 | locus YDL101C, strain DUN1, active compounds read low 0.968 | locus YDR150W, strain NUM1, active compounds read low 1.02 | locus YEL061C, strain CIN8, active compounds read low 0.975 | locus YGR078C, strain PAC10, active compounds read low 1 | [1] 0.818 | locus YHR087W, strain rtc3, active compounds read low 0.984 | locus YJL187C, strain SWE1, active compounds read low 0.977 | locus YJR043C, strain POL32, active compounds read low 0.957 | locus YJR075W, strain HOC1, active compounds read low 0.995 | locus YLR039C, strain RIC1, active compounds read low 0.947 | locus YLR058C, strain SHM2 (second series), active compounds read low 0.957 | locus YLR085C, strain ARP6, active compounds read low 1.06 | locus YLR262C, strain YPT6, active compounds read low 0.93 | locus YML094W, strain GIM5, active compounds read low 1.02 | locus YMR219W, strain ESC1, active compounds read low 0.975 | locus YMR263W, strain SAP30, active compounds read low 0.971 | locus YMR307W, strain GAS1, active compounds read low 1.02 | locus YNL153C, strain GIM3, active compounds read low 1.02 | locus YNL298W, strain CLA4 (second series), active compounds read low 1.02 | locus YNL322C, strain KRE1, active compounds read low 0.964 | locus YNR030W, strain Alg12, active compounds read low 1.01 | locus YOL006C, strain TOP1, active compounds read low 0.946 | locus YPL055C, strain LGE1, active compounds read low 1.06 | locus YPL241C, strain CIN2, active compounds read low 0.93 | locus YPR135W, strain CTF4, active compounds read low 1.33

Cc1onc(-c2ccccc2)c1C(=O)Sc1ccc(C(F)(F)F)cn1
inactive: locus YAR019C, strain CDC15, active compounds read low 0.941 | locus YBL105C, strain PKC1, active compounds read low 0.961 | locus YBR135W, strain CKS1, active compounds read low 0.965 | locus YBR136W, strain MEC1, active compounds read low 0.955 | locus YBR160W, strain CDC28, active compounds read low 0.967 | locus YDL017W, strain CDC7, active compounds read low 0.967 | locus YDL028C, strain MPS1, active compounds read low 0.958 | locus YDL108W, strain KIN28, active compounds read low 0.974 | locus YDL132W, strain cdc53, active compounds read low 0.951 | locus YDR052C, strain DBF4, active compounds read low 0.977 | locus YDR054C, strain cdc34, active compounds read low 0.937 | locus YDR226W, strain ADK1, active compounds read low 0.963 | locus YFL009W, strain cdc4, active compounds read low 0.951 | locus YFL029C, strain CAK1, active compounds read low 0.949 | locus YFR003C, strain YPI1, active compounds read low 0.971 | locus YFR028C, strain CDC14, active compounds read low 0.968 | locus YGR092W, strain DBF2, active compounds read low 0.799 | locus YHR079C, strain IRE1, active compounds read low 0.712 | locus YIL147C, strain SLN1, active compounds read low 0.955 | locus YJR016C, strain ILV3, active compounds read low 0.973 | locus YKL048C, strain ELM1, active compounds read low 0.933 | locus YKL101W, strain HSL1, active compounds read low 0.817 | locus YKL193C, strain SDS22, active compounds read low 0.952 | locus YLR133W, strain CKI1, active compounds read low 0.749 | locus YMR001C, strain CDC5, active compounds read low 0.952 | locus YMR205C, strain PFK2 (second series), active compounds read low 0.882 | locus YMR277W, strain FCP1, active compounds read low 0.943 | locus YNL006W, strain LST8, active compounds read low 0.979 | locus YNL020C, strain ARK1, active compounds read low 0.874 | locus YNL161W, strain CBK1, active compounds read low 0.951 | locus YNL207W, strain RIO2, active compounds read low 0.961 | locus YNL222W, strain SSU72, active compounds read low 0.918 | locus YNL307C, strain MCK1 (second series), active compounds read low 0.683 | locus YOL078W, strain AVO1, active compounds read low 0.948 | locus YOR061W, strain CKA2, active compounds read low 0.765 | locus YOR231W, strain MKK1, active compounds read low 0.732 | locus YOR329C, strain SCD5, active compounds read low 0.96 | locus YPL153C, strain RAD53, active compounds read low 0.661 | locus YPL209C, strain IPL1, active compounds read low 0.961 | locus YPR025C, strain CCL1, active compounds read low 0.954 | locus YPR106W, strain ISR1, active compounds read low 0.939 | locus YPR111W, strain DBF20, active compounds read low 0.946 | strain NNK1, active compounds read low 0.963 | strain TSCII, active compounds read low 0.937
active: locus YDL214C, strain PRR2, active compounds read low 0.217 | locus YDR477W, strain SNF1, active compounds read low 0.187 | locus YER123W, strain YCK3, active compounds read low 0.465 | locus YER133W, strain GLC7, active compounds read low 0.249 | locus YFR019W, strain FAB1, active compounds read low 0.739 | locus YGR040W, strain KSS1, active compounds read low 0.227 | locus YGR052W, strain FMP48, active compounds read low 0.242 | [1] 0.317 | locus YHR082C, strain KSP1, active compounds read low 0.256 | locus YHR205W, strain SCH9, active compounds read low 0.343 | locus YJL095W, strain BCK1, active compounds read low 0.424 | locus YJR066W, strain TOR1 (second series), active compounds read low 0.343 | locus YJR066W, strain TOR1, active compounds read low 0.283 | locus YKL203C, strain TOR2, active compounds read low 0.53 | locus YLR113W, strain HOG1, active compounds read low 0.184 | locus YML070W, strain DAK1, active compounds read low 0.587 | locus YNL183C, strain NPR1, active compounds read low 0.106 | locus YOL136C, strain PFK27, active compounds read low 0.583 | locus YOR119C, strain RIO1, active compounds read low 0.471 | locus YPL256C, strain CLN2, active compounds read low 0.209
